# Measurements: the supplement of paper PMC4466140
# Legend:
# Assay in all cases: SPOT peptide array binding signal intensity (averaged, normalized) (arbitrary units (background-subtracted, floor 0; scale differs between SH3 domains)); higher = stronger binding of the SH3 domain to the peptide
# AgAbp1 = molecular target: AgAbp1
# Procedure, shortened: (§1)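 Four yeast species supplied the SH3 domains, which were expressed as GST fusions in E. coli BL21(DE3) and purified on glutathione Sepharose. Incubation with cellulose membranes carrying synthetic 15-mer peptides, cysteines exchanged for serines, ran overnight at 4°C at 10 μg/ml in TBS-based blocking buffer. Binding signal is reported as normalized, background-subtracted spot intensity averaged over replicates, in arbitrary units not shared between domains.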
# AgBbc1 = molecular target: AgBbc1
# Procedure, shortened: as §1
# AgBem1-D1 = molecular target: AgBem1-D1
# Procedure, shortened: as §1
# AgBzz1-D1 = molecular target: AgBzz1-D1
# Procedure, shortened: as §1
# AgBzz1-D2 = molecular target: AgBzz1-D2
# Procedure, shortened: as §1
# AgCyk3 = molecular target: AgCyk3
# Procedure, shortened: as §1
# AgFus1 = molecular target: AgFus1
# Procedure, shortened: as §1
# AgHof1 = molecular target: AgHof1
# Procedure, shortened: as §1
# AgHse1 = molecular target: AgHse1
# Procedure, shortened: as §1
# AgLsb1 = molecular target: AgLsb1
# Procedure, shortened: as §1
# AgLsb4 = molecular target: AgLsb4
# Procedure, shortened: as §1
# AgMyo5 = molecular target: AgMyo5
# Procedure, shortened: as §1
# AgNbp2 = molecular target: AgNbp2
# Procedure, shortened: as §1
# AgRvs167 = molecular target: AgRvs167
# Procedure, shortened: as §1
# AgSho1 = molecular target: AgSho1
# Procedure, shortened: as §1
# AgSla1-D1-D2 = molecular target: AgSla1-D1-D2
# Procedure, shortened: as §1
# AgSla1-D3 = molecular target: AgSla1-D3
# Procedure, shortened: as §1
# CaAbp1-D1 = molecular target: CaAbp1-D1
# Procedure, shortened: as §1
# CaAbp1-D2 = molecular target: CaAbp1-D2
# Procedure, shortened: as §1
# CaBbc1 = molecular target: CaBbc1
# Procedure, shortened: as §1
# CaBem1-D1 = molecular target: CaBem1-D1
# Procedure, shortened: as §1
# CaBzz1-D1 = molecular target: CaBzz1-D1
# Procedure, shortened: as §1
# CaBzz1-D2 = molecular target: CaBzz1-D2
# Procedure, shortened: as §1
# CaCyk3 = molecular target: CaCyk3
# Procedure, shortened: as §1
# CaFus1 = molecular target: CaFus1
# Procedure, shortened: as §1
# CaHof1 = molecular target: CaHof1
# Procedure, shortened: as §1
# CaHse1 = molecular target: CaHse1
# Procedure, shortened: as §1
# CaLsb1 = molecular target: CaLsb1
# Procedure, shortened: as §1
# CaLsb4 = molecular target: CaLsb4
# Procedure, shortened: as §1
# CaMyo5 = molecular target: CaMyo5
# Procedure, shortened: as §1
# SpBzz1-D2 = molecular target: SpBzz1-D2
# Procedure, shortened: as §1
# SpCyk3 = molecular target: SpCyk3
# Procedure, shortened: as §1
# SpHof1 = molecular target: SpHof1
# Procedure, shortened: as §1
# SpHof1-2 = molecular target: SpHof1-2
# Procedure, shortened: as §1
# SpHof1-3 = molecular target: SpHof1-3
# Procedure, shortened: as §1
# SpHse1 = molecular target: SpHse1
# Procedure, shortened: as §1
# SpLsb1 = molecular target: SpLsb1
# Procedure, shortened: as §1
# SpLsb4 = molecular target: SpLsb4
# Procedure, shortened: as §1
# SpMyo1 = molecular target: SpMyo1
# Procedure, shortened: as §1
# SpNbp2 = molecular target: SpNbp2
# Procedure, shortened: as §1
# SpPex13 = molecular target: SpPex13
# Procedure, shortened: as §1
# SpRvs167 = molecular target: SpRvs167
# Procedure, shortened: as §1
# SpSla1-D1-D2 = molecular target: SpSla1-D1-D2
# Procedure, shortened: as §1
# SpSla1-D3 = molecular target: SpSla1-D3
# Procedure, shortened: as §1
binder,measurement,setting,value
NSVPIMPTLPPRPYI,SPOT peptide array binding signal intensity,AgAbp1,≤ 0
same,SPOT peptide array binding signal intensity,AgBbc1,394
same,SPOT peptide array binding signal intensity,AgBem1-D1,102
same,SPOT peptide array binding signal intensity,AgBzz1-D1,21
same,SPOT peptide array binding signal intensity,AgBzz1-D2,≤ 0
same,SPOT peptide array binding signal intensity,AgCyk3,9.5
same,SPOT peptide array binding signal intensity,AgFus1,20.5
same,SPOT peptide array binding signal intensity,AgHof1,118
same,SPOT peptide array binding signal intensity,AgHse1,320
same,SPOT peptide array binding signal intensity,AgLsb1,26
same,SPOT peptide array binding signal intensity,AgLsb4,2370
same,SPOT peptide array binding signal intensity,AgMyo5,71.5
same,SPOT peptide array binding signal intensity,AgNbp2,192
same,SPOT peptide array binding signal intensity,AgRvs167,50.2
same,SPOT peptide array binding signal intensity,AgSho1,21
same,SPOT peptide array binding signal intensity,AgSla1-D1-D2,≤ 0
same,SPOT peptide array binding signal intensity,AgSla1-D3,≤ 0
same,SPOT peptide array binding signal intensity,CaAbp1-D1,≤ 0
same,SPOT peptide array binding signal intensity,CaAbp1-D2,5
same,SPOT peptide array binding signal intensity,CaBbc1,1090
same,SPOT peptide array binding signal intensity,CaBem1-D1,162
same,SPOT peptide array binding signal intensity,CaBzz1-D1,103
same,SPOT peptide array binding signal intensity,CaBzz1-D2,3
same,SPOT peptide array binding signal intensity,CaCyk3,120
same,SPOT peptide array binding signal intensity,CaFus1,293
same,SPOT peptide array binding signal intensity,CaHof1,15
same,SPOT peptide array binding signal intensity,CaHse1,310
same,SPOT peptide array binding signal intensity,CaLsb1,3.25
same,SPOT peptide array binding signal intensity,CaLsb4,2280
same,SPOT peptide array binding signal intensity,CaMyo5,27.5
VYTRTAFQIPGDDKI,SPOT peptide array binding signal intensity,SpBzz1-D2,≤ 0
same,SPOT peptide array binding signal intensity,SpCyk3,≤ 0
same,SPOT peptide array binding signal intensity,SpHof1,≤ 0
same,SPOT peptide array binding signal intensity,SpHof1-2,≤ 0
same,SPOT peptide array binding signal intensity,SpHof1-3,≤ 0
same,SPOT peptide array binding signal intensity,SpHse1,≤ 0
same,SPOT peptide array binding signal intensity,SpLsb1,68.5
same,SPOT peptide array binding signal intensity,SpLsb4,≤ 0
same,SPOT peptide array binding signal intensity,SpMyo1,3.5
same,SPOT peptide array binding signal intensity,SpNbp2,7
same,SPOT peptide array binding signal intensity,SpPex13,≤ 0
same,SPOT peptide array binding signal intensity,SpRvs167,0.333
same,SPOT peptide array binding signal intensity,SpSla1-D1-D2,2
same,SPOT peptide array binding signal intensity,SpSla1-D3,≤ 0
